Screening data from PubChem.
POLB inh = blocks human DNA polymerase beta activity | P06746 | Pol beta primer extension/strand displacement, fluorescence kinetic | Potency, µM (highest dose often 114 µM), inactives show top-dose activity change, negative = inhibition, most hits filed as inhibitors | 340,000 compounds, 1.3% hits; further: potency means the concentration at half of the fitted maximal effect; on the % scale 0 is the no-effect control and ±100 the full control effect
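Values derive from four-parameter Hill fits of normalized kinetic data: reads at 0 and 10 min following addition of 50 nM substrate to 10 nM Pol beta preincubated 15 min with compound.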
Pol eta inh = blocks human DNA polymerase eta activity; Q9Y253; recombinant Pol eta, fluorescent DNA replication assay; Potency, µM (highest dose often 114 µM), without a hit: at the highest dose activity change, negative = inhibition, actives largely listed as inhibitors; 390,000 compounds, 1.2% hits; further: potency means the concentration at half of the fitted maximal effect; on the % scale 0 is the no-effect control and ±100 the full control effect
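Pol eta at 10 nM preincubated with compounds 15 min at room temperature; reaction started with fluorescent substrate (50 nM final) and read kinetically at 0 and 10 min.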
WRN helicase inh = WRN helicase (human) inhibition. Q14191. Potency, µM (top dose mostly 114 µM), inactives show at the top dose activity change, negative = inhibition, most hits filed as inhibitors. WRN helicase unwinding, fluorescent forked duplex, kinetic. AID 651768. 360,000 compounds, 0.46% hits; further: potency means the concentration at half of the fitted maximal effect; on the % scale 0 is the no-effect control and ±100 the full control effect; nearly all actives have a fitted effect of over 55% in size
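Fluorescence dequenching readout, ex 525 nm/em 598 nm, kinetic mode: forked duplex DNA (100 nM final) with adjacent fluorophore and quencher unwound by WRN (20 nM final) with 2 mM ATP. Compound preincubation 15 min, room temperature.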
PI5P4Ka inh = PI5P4K alpha (human) kinase inhibition; max response, %; P48426; PI5P4Kalpha enzyme, ADP-Glo luminescence, 60 min; active compounds read low; 330,000 compounds, 1.2% hits; active means max response of -50% or lower; inconclusive means between -30% and -50%; inactive means -30% or higher; further: value at the top dose of about 77 µM; on the % scale 0 is the no-effect control and ±100 the full control effect
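Compounds were pin-transferred onto PI5P4Kalpha and substrate in HEPES pH 7.4 buffer with EGTA, CHAPS and 5% DMSO. ATP (5 microM final) started the reaction, which ran 60 minutes at room temperature before ADP-Glo detection.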
Pol iota inh = DNA polymerase iota (human) inhibition. Q9UNA4. Pol iota fluorescent replication assay, 10 min. Potency, µM (titrated, usually from 115 µM), for the others: at the top dose activity, negative = inhibition, actives largely listed as inhibitors. 390,000 compounds, 1% hits. AID 588590; further: potency means the concentration at half of the fitted maximal effect
Target sequence (Q9UNA4 whole entry, looked up): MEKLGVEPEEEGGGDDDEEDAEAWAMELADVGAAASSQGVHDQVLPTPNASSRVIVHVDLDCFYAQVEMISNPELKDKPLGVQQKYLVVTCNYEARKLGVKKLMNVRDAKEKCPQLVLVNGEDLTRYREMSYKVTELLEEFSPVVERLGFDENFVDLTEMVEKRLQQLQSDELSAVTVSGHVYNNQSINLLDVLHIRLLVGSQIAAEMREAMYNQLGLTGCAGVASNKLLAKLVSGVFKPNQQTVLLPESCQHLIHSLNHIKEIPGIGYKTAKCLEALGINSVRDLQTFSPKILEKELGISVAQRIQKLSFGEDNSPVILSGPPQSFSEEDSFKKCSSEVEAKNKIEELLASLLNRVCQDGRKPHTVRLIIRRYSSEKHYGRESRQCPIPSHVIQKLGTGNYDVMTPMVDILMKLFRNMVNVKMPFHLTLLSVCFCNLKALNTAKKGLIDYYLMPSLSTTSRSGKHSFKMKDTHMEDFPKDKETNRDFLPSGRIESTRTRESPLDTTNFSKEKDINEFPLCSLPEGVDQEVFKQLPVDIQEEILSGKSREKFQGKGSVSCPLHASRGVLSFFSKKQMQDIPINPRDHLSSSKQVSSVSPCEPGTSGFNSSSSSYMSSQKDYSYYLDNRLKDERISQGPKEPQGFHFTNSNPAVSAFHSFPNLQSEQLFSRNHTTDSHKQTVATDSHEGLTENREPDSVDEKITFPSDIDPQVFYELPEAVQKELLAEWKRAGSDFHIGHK
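Fluorescent replication assay read twice, at 0 min and 10 min after adding 50 nM (final) substrate. Enzyme (10 nM) and compounds were first incubated 15 min at room temperature; enzyme-free buffer wells were negative controls.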
Pol kappa inh = inhibitors of human DNA polymerase kappa | Q9UBT6 | purified Pol kappa, fluorescent DNA synthesis assay, 10 min | 400,000 compounds, 0.53% hits | Potency, µM (highest dose often 107 µM), for inactives: at the top dose activity, negative = inhibition, usual class: inhibitors | AID 588579; further: potency means the concentration at half of the fitted maximal effect; on the % scale 0 is the no-effect control and ±100 the full control effect
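Kinetic fluorescence readout at 0 and 10 min followed reaction start with substrate at 50 nM final. Beforehand, enzyme (10 nM Pol kappa) stood 15 min with compound at room temperature; buffer-only wells were negative controls.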
Numbers without * were called inactive; [ ] = remark or other dose. Rows were chosen to be rich in hits. Some 2.8% of all compounds tested hit in one or more screens of this group. Unless noted, the call rests on the fitted dose curve; in most records, active means well fitted curve in the direction sought with a large enough effect; inconclusive means small, poorly fitted or top-dose-only effect, or another doubt; inactive means no such curve, though single readings can be large; an effect the other way counts as inactive or inconclusive.

What do the screens show for `COc1cc(-c2c(C#N)c(=O)[nH]c3c2c(C)nn3-c2ccccc2)ccc1O`?
POLB inh: 22.2%; Pol eta inh: 4.5%; WRN helicase inh: inconclusive; PI5P4Ka inh: -62.9*; Pol iota inh: 18.8%; Pol kappa inh: -3.1%

How did CCOc1cc2c(C#N)c(N(CC)CC)nc(N)c2c(N)n1 do in these assays?
Pol eta inh: -15.9%; WRN helicase inh: -5.8%[57.1 µM]; PI5P4Ka inh: 3.2; Pol iota inh: 10µM*; Pol kappa inh: -4.7%

Results for O=Cc1ccnc2ccccc12 ?
Pol iota inh: 7.5%; Pol kappa inh: -18.5%

What do the screens show for `CN1C(=O)c2cccc3c(S(=O)(=O)Nc4cccc(C(=O)O)c4)ccc1c23`?
POLB inh: -7.8%; Pol eta inh: 16.8%; Pol iota inh: inconclusive; Pol kappa inh: -12.5%

How did COc1ccc(Br)cc1CNc1ccc2[nH]c(=O)[nH]c2c1 do in these assays?
POLB inh: 36.5%; Pol eta inh: -24.2%; WRN helicase inh: 2.9%; PI5P4Ka inh: -0.2; Pol iota inh: 9.2%; Pol kappa inh: -3.9%

Results for CCc1ccc(-n2nnnc2SCC(=O)Nc2ccc(NC(C)=O)cc2)cc1 ?
POLB inh: 3.1%; Pol eta inh: -0.7%; WRN helicase inh: 2.8%; PI5P4Ka inh: -4.6; Pol iota inh: 9.3%; Pol kappa inh: 0.6%

Results for C/C=C(\C)C(=O)OC1CC(C)(C)C[C@H]2C3=CC[C@@H]4[C@@]5(C)CCC(O[C@@H]6O[C@@H](C(=O)O)[C@@H](O)C(O[C@@H]7OC[C@H](O)[C@@H](O)[C@@H]7O[C@@H]7OC(CO)C(O)[C@@H](O)[C@@H]7O)C6O[C@@H]6OC(CO)C(O)C(O)C6O)[C@@](C)(CO)[C@@H]5CC[C@]4(C)[C@]3(C)CC(O)[C@@]12CO (stereo partly specified) ?
Pol eta inh: inconclusive; WRN helicase inh: -12.4%; PI5P4Ka inh: inconclusive; Pol iota inh: 12.6µM*; Pol kappa inh: -22.1%

Results for CCC1CC=CC2C1C(=O)N(Cc1ccccc1)C2c1ccc(C(F)(F)F)cc1 (stereo unspecified) ?
Pol iota inh: -19.4%; Pol kappa inh: -9.0%

What do the screens show for `C/C=C(\C)C(=O)NCCN1C2=NC[C@@H](Cc3ccccc3)N2C[C@@H]1Cc1ccc(OC)cc1`?
Pol eta inh: -10.8%; WRN helicase inh: -5.8%; PI5P4Ka inh: 0.3; Pol iota inh: 8.0%; Pol kappa inh: -3.2%

Results for COC1(OC)C=CC(=O)C=C1NC(=O)c1ccccc1OC(C)=O ?
Pol eta inh: 5.5%; Pol iota inh: 10µM*; Pol kappa inh: 4.4%

How did CCc1ccccc1NC(=O)CNC(=O)c1ccc(OCc2cn3ccccc3n2)cc1 do in these assays?
Pol eta inh: -19.7%; WRN helicase inh: -21.5%; PI5P4Ka inh: -8.3; Pol iota inh: 44.7µM*; Pol kappa inh: -27.8%

Results for Cc1ccc(S(=O)(=O)c2nnn3c2nc(NC2CCN(Cc4ccccc4)CC2)c2ccccc23)cc1C ?
POLB inh: 0.6%; Pol eta inh: -18.6%; WRN helicase inh: -7.0%; PI5P4Ka inh: -22.8; Pol iota inh: 44.7µM*; Pol kappa inh: inconclusive

What do the screens show for `O=C1CSC(=S)N1N1C(=O)c2cccc([N+](=O)[O-])c2C1=O`?
POLB inh: 3.16µM*

What do the screens show for `C/C=C/COC(=O)c1[nH]c2c(c1C)C(=O)CC(c1ccc(N(C)C)cc1)C2` (stereo unspecified)?
POLB inh: -5.7%; Pol eta inh: -10.2%; WRN helicase inh: 3.3%; PI5P4Ka inh: -3.7; Pol iota inh: 66.8%; Pol kappa inh: -0.3%

How did CCOc1ccc(C(=O)NCCS(=O)(=O)N2CCN(c3cccc(Cl)c3)CC2)cc1 do in these assays?
POLB inh: 0.9%; Pol eta inh: -7.8%; Pol iota inh: 6.4%; Pol kappa inh: -17.3%[60.1 µM]

Results for COc1cccc(/C=C2\SC(=S)N(NS(=O)(=O)c3ccccc3)C2=O)c1OC ?
POLB inh: 22.3%; Pol eta inh: -18.2%; WRN helicase inh: -13.3%; PI5P4Ka inh: -59.8*; Pol iota inh: -9.8%; Pol kappa inh: -4.0%

How did Cc1cc2nc(C3CCCCC3)c(Cc3cccc(F)c3)n2c(C)c1Br do in these assays?
WRN helicase inh: -4.5%; PI5P4Ka inh: -7.6

What do the screens show for `O=C(NCCc1c[nH]c2ccccc12)c1ccc2nc[nH]c2c1`?
Pol eta inh: 50.1µM*; WRN helicase inh: -17.5%; PI5P4Ka inh: inconclusive; Pol iota inh: inconclusive; Pol kappa inh: -21.7%

What do the screens show for `Cc1cc(C)cc(NC(=O)c2oc3ccc4c(c3c2C)C(=O)CC(C)(C)O4)c1`?
POLB inh: -7.6%; Pol eta inh: -14.8%; Pol iota inh: 17.0%; Pol kappa inh: -0.3%

Results for O=C(O)CC1Sc2ccccc2NC1=O (stereo unspecified) ?
POLB inh: 66.3%; Pol eta inh: -10.4%; WRN helicase inh: -1.0%; PI5P4Ka inh: -7.1; Pol iota inh: 2.2%; Pol kappa inh: -2.7%
